Data on 8 molecules can be found in PubChem BioAssay (NCI).

Molecules are shown by their SMILES. About 83,000 compounds went through this panel and 20% of them were active in at least one assay; those are over-represented in the sample as a whole.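 A percent growth of 40 corresponds to 60% growth inhibition; 0 means no net growth; -100 means all cells died. Active threshold: below 10.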 Values without a mark were called inactive. The source made the active and inactive calls.

Holding throughout (assay): NCI-60 one-dose screen, 48 h (100 = growth as untreated, 0 = no growth, -100 = all killed)
Holding throughout (details): 10 µM unless noted

For assay [1], the system named is NCI-H23 lung.
Assay [2] relates to NCI-H226 lung.
Assay [3] relates to NCI-H322M lung.
In assay [4] the test system is HOP-62 NSCLC.
In assay [5] the test system is NCI-H460 lung.
The subject of assay [6] is HOP-92 NSCLC.
Assay [7] deals with NCI-H522 lung.
The test system of assay [8] is A549/ATCC NSCLC.
The subject of assay [9] is 786-0 renal.
Assay [10] relates to COLO 205 colon.
Assay [11] has as its system DU-145 prostate.
Assay [12] concerns K-562 leukemia.
Assay [13] concerns MALME-3M melanoma.
For assay [14], the system named is MDA-MB-231 breast.
The subject of assay [15] is RXF 393 renal.
Assay [16] deals with SF-268 CNS.
The subject of assay [17] is SF-295 CNS.
Assay [18] deals with SF-539 CNS.
Assay [19] concerns UACC-257 melanoma.
In assay [20] the test system is M14 melanoma.

As to `CCCn1c(N)c(C(N)=O)sc1=S`, the growth in assay [1] is 105%; in [2] it was 103%; in assay [3], 101%; in assay [4] it was 98.9%; in assay [5], 114%; in [6] it was 89.5%. The growth in assay [7] is 94.5%; in [8] it was 112%; in assay [9], 103%; in assay [10] it was 118%; in [11], 117%; in assay [12], 119%. In addition, the growth in assay [13] was 105%; in [14] it was 99.8%; in assay [15] it was 125%; in assay [16], 97.2%; in [17], 115%; in assay [18], 109%. Besides, the growth in assay [19] was 109%; in [20], 103%.

On to `CNCc1cccc2c1OCCOCCOCCN(CCN1CCOCC1)S(=O)(=O)c1ccc(cc1)-c1cnc(N)c(n1)C(=O)N2`, for which the growth in assay [1] was 42.3%; in assay [2], 78.4%; in [3], 49.8%; in assay [4], 100%; in [5] it was 30.7%; in assay [6] it was 87.9%. Also, the growth in assay [7] was 49%; in assay [8], 46.4%; in [9], 10.6%; in [10] it was 22.3%; in assay [11], 45.7%; in assay [12], 12.6%. Moreover, the growth in assay [13] was 93.8%; in assay [14], 94.1%; in assay [15] it was 14.8%; in [16] it was 68%; in assay [17], 68.1%; in assay [18], 24.1%. The growth was 98.7% in [19] and 26.4% in [20].

For `O=C(Nc1nc(-c2ccccc2Cl)cs1)c1cc(-c2ccc(Br)cc2)nc2ccccc12`, the growth in assay [1] was 14.3%; in assay [2], 37.5%; in assay [3], 70.4%; in [4], 52.6%; in assay [5] it was 45.9%; in assay [6] it was 21.4%. Further, the growth in assay [7] is 4.64% (active); in [8] it was 37.5%; in assay [9], 75.3%; in [10], 67.2%; in [11] it was 69.3%; in assay [12] it was 23.5%. Besides, the growth was 75.1% in assay [13]; 27.3% in [14]; 59% in assay [15]; 66.4% in assay [16]; 34.4% in assay [17]; 76.1% in assay [18]. Besides, the growth is 29.5% in assay [19] and 62.5% in assay [20].

Turning to `C/C(=N/Nc1nc2ccccc2n1C)c1ccccn1`, the growth was 6.57% (active) in [1]; -12.1% (active) in assay [2]; 14.7% in [3]; -7.45% (active) in assay [4]; -23.3% (active) in assay [5]; 15.9% in assay [6]. In addition, the growth in assay [7] is -4.8% (active); in assay [8], 4.01% (active); in assay [9], 9.02% (active); in assay [10], -4.66% (active); in [11] it was 16.2%; in assay [12] it was 5.81% (active). Moreover, the growth in [13] was 11.6%; in [14] it was 28.8%; in assay [15] it was -12.5% (active); in assay [16] it was 10.7%; in [17] it was 8.08% (active); in assay [18] it was 0.5% (active). Also, the growth in assay [19] is -29.2% (active); in [20], -4.55% (active).

For `CCCCCOC(=O)c1ccccc1O`, the growth was 112% in assay [1]; 97.8% in assay [2]; 101% in [3]; 85.4% in [4]; 108% in [5]; 88% in assay [6]. Also, the growth in assay [7] is 87.4%; in assay [8], 96.2%; in [9], 94.4%; in assay [10], 120%; in [11], 107%; in [12], 99.9%. In addition, the growth in assay [13] was 109%; in assay [14], 110%; in [15], 123%; in assay [16] it was 105%; in [17] it was 98%; in assay [18], 99.7%. The figures for the growth in [19] and in [20] were 94.3% and 97.4%, respectively.

As to `Cc1[nH]c2ncnc(Oc3ccc(NC(=O)Nc4ccc(Cl)c(C(F)(F)F)c4)cc3)c2c1C`, the growth in assay [1] is 56.7%; in assay [2], 75.1%; in [3] it was 69.6%; in [4], 59.3%; in assay [5], 36.1%; in assay [6], 91.9%. Also, the growth was 25.3% in assay [7]; 45.3% in assay [8]; 84% in assay [9]; 60.3% in [10]; 66.4% in assay [11]; 26.6% in [12]. Also, the growth in assay [13] is 61.6%; in assay [14], 44.6%; in [15] it was 74.3%; in assay [16], 53%; in [17] it was 62.4%; in assay [18] it was 56%. In addition, the growth was 64.2% in [19] and 52.1% in assay [20].

For `N#CCNc1ccc(C(=O)O)cc1`, the growth in assay [1] was 101%; in [2], 95.3%; in assay [3], 114%; in assay [4] it was 98.3%; in assay [5], 103%; in assay [6] it was 94%. The growth in [7] was 90.4%; in assay [8], 87%; in assay [9] it was 104%; in [10], 110%; in assay [11] it was 113%; in [12], 97.4%. Moreover, the growth was 105% in [13]; 104% in [14]; 101% in assay [15]; 105% in [16]; 104% in [17]; 110% in assay [18]. Moreover, the growth in assay [19] is 98.4%; in [20] it was 110%.

For `Cc1ccc(C(=O)/C(=C/c2ccc([N+](=O)[O-])cc2)S(=O)Cc2ccccc2)cc1` (stereo not given), the growth in [1] was 13.6%; in assay [2] it was 47.1%; in [3], 81.6%; in assay [4], 47.9%; in assay [5], 22.1%; in assay [6] it was 36.9%. In addition, the growth in assay [7] is -32% (active); in assay [8], 65.1%; in [9] it was -49.5% (active); in assay [10], -26.4% (active); in assay [11], 4.09% (active); in assay [12], 4.71% (active). Moreover, the growth in assay [13] was -13.8% (active); in assay [14] it was -2.07% (active); in assay [15], -81.6% (active); in assay [16], 35.8%; in assay [17] it was 82.3%; in [18], -43.5% (active). Also, the growth in assay [19] is 65.9%; in [20], -26.1% (active).
